Reference: PubChem BioAssay (NCATS)
Inconclusive results are not listed. Calls of active or inactive are those of the source. Calls come from the whole dose curve; as a rule, active = well fitted curve in the direction sought with a large enough effect; inconclusive = small, poorly fitted or top-dose-only effect, or another doubt; inactive = no such curve, though single readings can be large; an effect the other way counts as inactive or inconclusive.

What was measured:
[1] = S16 Schwann cell viability assay (CellTiter-Glo assay) (AID 624031);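 note: native untransfected S16 rat Schwann cells; cellular ATP luminescence as a viability measure; nearly all actives have a fitted effect of over 70% in size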
Outline: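 Following overnight culture in 10% FBS DMEM, parental S16 rat Schwann cells are dosed for 24 h at 37 °C. Viability is read as CellTiter-Glo luminescence and expressed as % activity relative to DMSO (0%) and no-cell wells.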

[2] = S16 Schwann cell PMP22 intronic element firefly luciferase assay (AID 624032); note: nearly all actives have a fitted effect of over 30% in size; note: potency is the fitted concentration of half-maximal effect
Outline: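 Rat S16 Schwann cells stably carrying firefly luciferase driven by a PMP22 intronic element, in 10% FBS, treated 24 h at 37 C. ONE-Glo luminescence normalized to PTC124 control and DMSO (0%); curves classed by r2, magnitude and activity.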

AA1029 = experiment: qHTS profiling for inhibitors of Plasmodium falciparum proliferation (AID 504749); note: nearly all actives have a fitted effect of over 60% in size; note: potency is the fitted concentration of half-maximal effect; conditions: P. falciparum in erythrocytes, SYBR Green DNA, 72 h; series mostly up to 28.7 µM
Outline: (§1)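 Each compound contacts P. falciparum-infected red blood cells for 72 h at 37 C; lysis buffer (Tris, EDTA, saponin, Triton X, SYBR Green I) is added and fluorescence measured next morning; values normalized to controls.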

AS120 = experiment: as above; conditions: P. falciparum in erythrocytes, SYBR Green DNA, 72 h; series mostly up to 28.7 µM
Outline: as §1

ATS95 = experiment: as above; conditions: P. falciparum in erythrocytes, SYBR Green DNA, 72 h; series mostly up to 28.7 µM
Outline: as §1

CP194 = experiment: as above; conditions: P. falciparum in erythrocytes, SYBR Green DNA, 72 h; series mostly up to 28.7 µM
Outline: as §1

CP247 = experiment: as above; conditions: P. falciparum in erythrocytes, SYBR Green DNA, 72 h; series mostly up to 28.7 µM
Outline: as §1

CP266 = experiment: as above; conditions: P. falciparum in erythrocytes, SYBR Green DNA, 72 h; series mostly up to 28.7 µM
Outline: as §1

CP297 = experiment: as above; conditions: P. falciparum in erythrocytes, SYBR Green DNA, 72 h; series mostly up to 28.7 µM
Outline: as §1

DFO2036 = experiment: as above; conditions: P. falciparum in erythrocytes, SYBR Green DNA, 72 h; series mostly up to 28.7 µM
Outline: as §1

DIV14 = experiment: as above; conditions: P. falciparum in erythrocytes, SYBR Green DNA, 72 h; series mostly up to 28.7 µM
Outline: as §1

Dd2 = experiment: as above; conditions: P. falciparum in erythrocytes, SYBR Green DNA, 72 h; series mostly up to 28.7 µM
Outline: as §1

GB4 = experiment: as above; conditions: P. falciparum in erythrocytes, SYBR Green DNA, 72 h; series mostly up to 28.7 µM
Outline: as §1

ICS = experiment: as above; conditions: P. falciparum in erythrocytes, SYBR Green DNA, 72 h; series mostly up to 28.7 µM
Outline: as §1

P93_24 = experiment: as above; conditions: P. falciparum in erythrocytes, SYBR Green DNA, 72 h; series mostly up to 28.7 µM
Outline: as §1

P94_40 = experiment: as above; conditions: P. falciparum in erythrocytes, SYBR Green DNA, 72 h; series mostly up to 28.7 µM
Outline: as §1

PAD = experiment: as above; conditions: P. falciparum in erythrocytes, SYBR Green DNA, 72 h; series mostly up to 28.7 µM
Outline: as §1

SC27B = experiment: as above; conditions: P. falciparum in erythrocytes, SYBR Green DNA, 72 h; series mostly up to 28.7 µM
Outline: as §1

TAB165 = experiment: as above; conditions: P. falciparum in erythrocytes, SYBR Green DNA, 72 h; series mostly up to 28.7 µM
Outline: as §1

PC15 = experiment: as above; conditions: P. falciparum in erythrocytes, SYBR Green DNA, 72 h; series mostly up to 28.7 µM
Outline: as §1

Measured: Potency

CC1OC(O[C@H]2C[C@@H](O)[C@]3(CO)[C@@H]4C(CC[C@]3(O)C2)[C@@]2(O)CC[C@H](C3=CC(=O)OC3)[C@@]2(C)C[C@H]4O)C(O)C(O)C1O (stereo not given in full)
not listed: PC15
inactive: all other assays above

CCCN1CCCC2Cc3nc(N)ncc3CC21 (stereo not given)
inactive: all assays above

CC(=O)[C@H]1CC[C@H]2C3CC[C@H]4C[C@H](O)CC[C@]4(C)C3CC[C@]12C (stereo not given in full)
inactive: all assays above

CC(=O)Oc1ccc2c3c1OC1[C@@H](OC(C)=O)C=C[C@H]4[C@H](C2)N(C)CC[C@]314 (stereo not given in full)
inactive: all assays above

CCOC(=O)/C=C(C)/C=C/CC(C)CCCC(C)C (stereo not given)
inactive: all assays above

CCCCCCC(=O)O[C@H]1CC[C@H]2[C@@H]3CCC4CC(=O)C=C(C)[C@]4(C)[C@H]3CC[C@]12C (stereo not given in full)
active: [2] 11.4 µM | ICS 10 µM
not listed: Dd2 | PC15
inactive: all other assays above

CC(Cc1ccccc1)N(C)C (stereo not given)
not listed: GB4
inactive: all other assays above

CC1(C)[C@@H](C=C(Cl)Cl)[C@@H]1C(=O)OCc1c(F)c(F)cc(F)c1F
not listed: [2] | CP297
inactive: all other assays above

C=CC[N+]1(C)CCC23c4c5ccc(O)c4O[C@H]2C(=O)CC[C@@]3(O)C1C5 (stereo not given in full)
inactive: all assays above

COc1ccc2c3c1O[C@H]1[C@@H](O)C=C[C@H]4C(C2)NCCC341 (stereo not given in full)
inactive: all assays above

C[C@]12CC[C@H]3[C@@H](CC[C@@]45O[C@@H]4C(=O)C(C#N)C[C@]35C)[C@@H]1CC[C@@H]2O (stereo not given in full)
inactive: [1] | [2] | CP247 | CP266 | CP297 | DIV14 | Dd2 | P94_40 | PAD | PC15

CC(C)CCC(=O)OC1CCC2C3CCC4=CC(=O)CC[C@]4(C)C3CC[C@]12C (stereo not given in full)
active: ICS 7.94 µM
inactive: CP194 | CP266 | CP297 | DIV14 | GB4
